# Measurements taken from PubChem BioAssay (NCI).
# Several values for one entry are separate records, joined by “and”; a condition that tells them apart may be missing. Identical values can stand only once. This is part of a sample that, as a whole, favours compounds with a hit. Of some 79,000 tested, about 15% had one in any assay. A number with no mark means an inactive call. Activity calls are given as the source filed them. No stated cut-off is given here; in the data, active means growth inhibition above about 70%; inactive means the rest. Where a SMILES comes first, the peptide text is derived from it. The star is where a group is joined. Cbz = O=C(OCc1ccccc1)*; Boc = CC(C)(C)OC(=O)*; tBu = CC(C)(C)*
# Columns and labels:
# [1] = NCI Yeast Anticancer Drug Screen. Data for the rad50 strain (AID 155);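 further: 0% = growth of vehicle-only cultures of the same strain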; details: S. cerevisiae rad50 strain growth inhibition, stronger effect = higher value; at 50.0 µM unless noted
# Summary of the method: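 Growth of the mutant yeast was measured after compound exposure and referenced to vehicle-treated cultures.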
# [2] = NCI Yeast Anticancer Drug Screen. Data for the mec2-1 strain (AID 157); details: S. cerevisiae mec2-1 strain, stronger effect = higher value; at 50.0 µM unless noted
# Summary of the method: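 Each compound was tested on mec2-1 yeast, a strain altered in DNA damage repair or cell cycle control. Growth inhibition is reported relative to vehicle.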
# [3] = NCI Yeast Anticancer Drug Screen. Data for the sgs1 mgt1 strain (AID 161);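 further: 0% = growth of cultures given vehicle only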; details: S. cerevisiae sgs1 mgt1 strain, stronger effect = higher value; at 50.0 µM unless noted
# Summary of the method: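 Mutant yeast exposed to compound; growth scored against vehicle-only wells.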
# [4] = NCI Yeast Anticancer Drug Screen. Data for the cln2 rad14 strain (AID 165);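 further: 0% = growth equal to vehicle treated cultures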; details: S. cerevisiae cln2 rad14 strain, stronger effect = higher value; at 50.0 µM unless noted
# Summary of the method: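 Test compounds were added to cln2 rad14 yeast cultures; inhibition of growth was then determined by comparison with vehicle treatment.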
# [5] = NCI Yeast Anticancer Drug Screen. Data for the bub3 strain (AID 167); details: S. cerevisiae bub3 mutant strain, stronger effect = higher value; at 50.0 µM unless noted
# Summary of the method: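 Whole-cell yeast assay. The mutant strain was incubated with compounds, and growth inhibition was determined by comparison with vehicle-treated cells.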
# [6] = NCI Yeast Anticancer Drug Screen. Data for the mlh1 rad18 strain (AID 175); details: S. cerevisiae mlh1 rad18 strain growth inhibition, stronger effect = higher value; at 50.0 µM unless noted
# Summary of the method: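 Inhibition values reflect reduced growth of mutant yeast versus vehicle-treated controls following compound exposure; the mutations affect DNA damage repair.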
Compound,growth inhibition [1],growth inhibition [2],growth inhibition [3],growth inhibition [4],growth inhibition [5],growth inhibition [6]
CC(C)c1ccc(C2NC(c3ccccc3)c3c(ccc4ccccc34)O2)cc1 (stereo not given),36.9%,-4.85%,6.1%,0.5%,-1.6%,-1.65%
CCOc1ccccc1N1CCN(CC(O)CSc2ccccc2)CC1 (stereo not given),1.3%,-9.25%,-6.2%,-33.6%,4.95%,-2.65%
Cc1c2ccncc2c(C)c2c1[nH]c1ccc(O)cc12,16.9%,14.2%,43.9%,23.6%,19.5%,58.9%
CC(=O)OC1=C2OC(=O)C3(C2C=CC=C1)C1C=CC=CC13 (stereo not given),-17.9%,1.3%,2.8%,-2.45%,-13.8%,-1.95%
CC(C)C(=O)NCC[C@@H](CNC(=O)OC(C)(C)C)NC(=O)OC(C)(C)C,20.1%,-3.1%,38.6%,-3.85%,28.7%,34.5%
O=C(O)c1ccc(C(=O)NCCCN(CCCCN(CCCNC(=O)c2ccc(C(=O)O)c(O)c2O)C(=O)c2ccc(C(=O)O)c(O)c2O)C(=O)c2ccc(C(=O)O)c(O)c2O)c(O)c1O,11.2%,16.1%,20.3%,-31.3%,0.35%,24.9%
OCCN1CCCCCCC1,-2% and 0.2%,-6.15% and -3.8%,-4.6% and 0.65%,-0.45% and 5.6%,-6.3% and 10.1%,-7.5% and -0.3%
Cc1cccc2c(N3CCN(c4ccccc4)CC3)c3c(nc12)CCCCC3,11.4%,-22.7%,-12.3%,-3.05%,3.2%,-2.7%
CC(C)=CCCC(C)CCO (stereo not given),-5.1%,-4.75%,-15.4%,16.4%,-16.6%,3.25%
CC(OC(C)(C)C)C(NC(=O)C(CCCCNC(=O)OC(C)(C)C)NC(=O)C(Cc1c[nH]c2ccccc12)NC(=O)C(Cc1ccccc1)NC(=O)OCc1ccccc1)C(=O)NC(Cc1ccccc1)C(=O)O (stereo not given) (Cbz-FWK(Boc)T(tBu)F-OH; configuration not given here),-10.3%,-16.6%,-24.2%,24.4%,1.3%,-19.4%
CCOC(OCC)c1cc(=O)[nH]c(NC(C)=O)n1,-1.15%,0.05%,10%,-11.9%,-1.25%,5.4%
COc1ccc2oc(-c3cc4cc(OC)ccc4o3)cc2c1,-10.7%,-5.7%,-12.8%,-17.9%,-61.2%,-0.55%
O=C(O)CCc1cnc[nH]1,-0.7%,-1.8%,1.2%,22.5%,14.6%,2.3%
NC(CSS(=O)(=O)O)=NCCCOCc1ccccc1,15.4%,7%,12.3%,10%,18.6%,-7.2%
Cc1cn(C2CC(OP(=O)(O)OCC3OC(n4ccc(N)nc4=O)C(O)C3O)C(CO)O2)c(=O)[nH]c1=O (stereo not given),7.55%,1.5%,8.15%,13.7%,-23.6%,-74.2%
Cc1cccc(C(=O)NNC(=O)C(=O)NNC(=O)c2cccc(C)c2)c1,3.6%,43.6%,-3.1%,-0.05%,24.6%,26.9%
CC(C)C1=CCC2C(=C1)CCC1C(C)(N=C=O)CCCC21C (stereo not given),-28.6%,-10.1%,-7.7%,-51.8%,38.8%,-4%
CCC(C)C(O)C(C(=O)O)C1CCCCC1 (stereo not given),31.6%,23.2%,15.4%,39.5%,23.9%,26%
COc1ccc(-c2cc(=O)c3c(O)c(O)c(OC)cc3o2)cc1O,-5.15%,-28.6%,-55.9%,-8.4%,-2.6%,-18.3%
COc1nc(NC2OC(CO)C(O)C(O)C2O)c(C(=O)CCl)c(=O)n1C (stereo not given),3.9%,4.2%,-15.8%,-7.45%,-3.4%,4.05%

Compound,growth inhibition [1],growth inhibition [2],growth inhibition [3],growth inhibition [4],growth inhibition [5],growth inhibition [6]
O=C1c2ccc3c4ccccc4n(-c4ccccc4)c3c2C(=O)N1c1ccc(Cl)cc1,-11.8%,-2.95%,-26.2%,24.9%,-18.4%,-7.05%
CC(C)CC(=O)/C=C\c1ccco1,-15.2%,-33.5%,1.05%,1.3%,-10.5%,-7.45%
Cc1cc2ccccc2n1/C=C/C1=[N+](C)c2ccccc2C1(C)C,10.3%,6.25%,10.5%,-38.9%,8.1%,25.9%
CCCCNC(=O)c1cc(=O)[nH]c(=O)[nH]1,1.5%,-6.55%,6.6%,5.6%,-16.1%,20.1%
C=CCCC(=O)CC(=O)OCc1ccccc1,-7.2%,-31%,-1.15%,8.05%,-37%,16.1%
Cc1ccccc1C(=O)C[n+]1ccccc1C,-11.8%,15.5%,-5.7%,-21.6%,4.1%,8.3%
COc1ccc(C2(OC)Oc3cc(OC)ccc3-c3nc4ccccc4nc32)cc1 (stereo not given),23.4%,1.25%,-4.15%,11.6%,4.3%,0.4%
CCC(NN)C(=O)O (stereo not given),5.45%,-14.1%,-33.6%,-26%,-9.5%,-5.35%
CC(C)C1N(N2C(=O)CS(=O)(=O)C2C(C)C)C(=O)CS1(=O)=O (stereo not given),3.45%,-15.1%,-6.8%,6.75%,-9.15%,24.3%
C=CC(=O)NC12CC3CC(CC(C3)C1)C2,-4.45%,-0.3%,-8.1%,-23.9%,-15.6%,0.05%
CCOC(=O)C1CC1,-9.65%,-39.5%,1%,0.05%,-9.75%,-2.7%
N=C(N)CCNC(=O)C1CCC(N)=N1 (stereo not given),-4.85%,-17.8%,-13.9%,56.4%,-28.1%,-13.6%
CCOC(=O)NC(=O)c1cn(CCSCCOC(=O)NCCCCCCNC(=O)OCCSCCn2cc(C(=O)NC(=O)OCC)c(=O)n(C)c2=O)c(=O)n(C)c1=O,-26%,-10.6%,-29.7%,7.9%,-0.35%,-18.4%
O=C1CCC2OC(=O)C3CCCC1C23 (stereo not given),-6.05%,-1.85%,-19%,0.1%,-2.65%,-14.2%
C1CSCCSCCS1,11.6%,0.9%,20.1%,4.85%,28%,-4.9%
CCCCCCOS(=O)(=O)c1ccc(C)cc1,23.1%,-9.95%,-2.1%,16.6%,6.7%,22.4%
CC(=O)NC1C(OCc2ccccc2)OC(CO)C(O)C1OC(C)C(=O)N[C@@H](C)C(=O)N[C@H](CCC(=O)OCCNc1c2ccccc2nc2cccc([N+](=O)[O-])c12)C(N)=O (stereo not given in full),87.2% (active),90.8% (active),90.4% (active),90.5% (active),88.7% (active),86.8% (active)
COCCN(CCOC)C(=O)Nc1ccc(Cl)cc1,4.6%,5.5%,10.4%,4.5%,0.8%,9.75%
O=C(O)c1ccc(P(=O)(O)O)cc1[N+](=O)[O-],26.4%,9.65%,-9.45%,1.75%,4.25%,-7%
O=C1CCC(=O)N1N1C(=O)CCC1=O,-9.65%,-24.2%,-10.4%,7.05%,-23.2%,3.35%
